# Data: publication PMC7862700, “An all-to-all approach to the identification of sequence-specific readers for epigenetic DNA modifications on cytosine”
# What was measured:
# Test in all cases: DAPPL (digital affinity profiling via proximity ligation, sequencing); 10 mM Tris-HCl pH 7.5, 50 mM NaCl, 1 mM DTT, 4% glycerol, room temperature, 30 min; GST-TFs on glutathione beads, 16-mer random dsDNA library, 0.1% formaldehyde crosslink after washing; high values mean tight binding
# FEV = target: T1, FEV (Homo sapiens, UniProt Q99581 1-238); conditions: protein: recombinant; tags: N-terminal GST; dsDNA, one strand shown
# T1 sequence: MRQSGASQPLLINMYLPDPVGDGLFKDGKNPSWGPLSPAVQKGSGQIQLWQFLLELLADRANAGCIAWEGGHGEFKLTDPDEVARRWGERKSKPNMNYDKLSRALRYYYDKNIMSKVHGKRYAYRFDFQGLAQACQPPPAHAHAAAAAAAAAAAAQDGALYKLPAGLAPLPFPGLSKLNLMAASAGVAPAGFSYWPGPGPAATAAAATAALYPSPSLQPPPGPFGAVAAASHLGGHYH
# Summary of the method: (§1)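 Human transcription factors fused to GST were expressed in yeast, captured on glutathione beads, given DNA barcodes and pooled with a GST-only negative control. Pools were incubated with 200 nmole of a 16-mer random double-stranded DNA library in Tris/NaCl/DTT/glycerol buffer at room temperature for 30 min. They were then washed, crosslinked with 0.1% formaldehyde, proximity-ligated (BsaI/T4 ligase, 1 h, 37 °C), PCR-amplified and sequenced on an Illumina NextSeq500. Binding signal is each 6-mer's read frequency for a factor divided by its frequency for the GST control.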
# ETV5 = ETV5 (Homo sapiens, UniProt P41161 1-510); conditions: protein: recombinant; tags: N-terminal GST; dsDNA, one strand shown
# Summary of the method: as §1
# HSF1 = HSF1 (Homo sapiens, UniProt Q00613 1-529); conditions: protein: recombinant; tags: N-terminal GST; chain copies: 3; dsDNA, one strand shown
# Summary of the method: as §1
# SPIC = target: T2, SPIC (Homo sapiens, UniProt Q8N5J4 1-248); conditions: protein: recombinant; tags: N-terminal GST; dsDNA, one strand shown
# T2 sequence: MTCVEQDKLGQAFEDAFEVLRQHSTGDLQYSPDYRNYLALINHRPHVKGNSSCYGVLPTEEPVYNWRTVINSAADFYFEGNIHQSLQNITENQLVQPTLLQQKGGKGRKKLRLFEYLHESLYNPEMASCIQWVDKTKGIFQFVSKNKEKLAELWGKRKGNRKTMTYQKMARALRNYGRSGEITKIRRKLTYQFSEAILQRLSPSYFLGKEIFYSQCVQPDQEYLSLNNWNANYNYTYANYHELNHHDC
# Summary of the method: as §1
# ELF4 = ELF4 (Homo sapiens, UniProt Q99607 1-663); conditions: protein: recombinant; tags: N-terminal GST; dsDNA, one strand shown
# Summary of the method: as §1
# ELK4 = target: T3, ELK4 (Homo sapiens, UniProt P28324-2 1-405); conditions: protein: recombinant; tags: N-terminal GST; dsDNA, one strand shown
# T3 sequence: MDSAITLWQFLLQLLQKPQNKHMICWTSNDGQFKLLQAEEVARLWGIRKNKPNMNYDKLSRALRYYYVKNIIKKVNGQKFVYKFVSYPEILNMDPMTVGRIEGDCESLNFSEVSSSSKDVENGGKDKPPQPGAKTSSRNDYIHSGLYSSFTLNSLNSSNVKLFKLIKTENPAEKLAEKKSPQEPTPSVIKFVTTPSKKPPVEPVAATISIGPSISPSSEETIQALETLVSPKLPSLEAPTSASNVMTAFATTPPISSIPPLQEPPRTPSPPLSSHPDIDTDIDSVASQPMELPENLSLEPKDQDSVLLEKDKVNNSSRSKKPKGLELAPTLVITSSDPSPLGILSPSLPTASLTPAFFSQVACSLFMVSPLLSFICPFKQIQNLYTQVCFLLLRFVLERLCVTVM
# Summary of the method: as §1
# ETV2 = target: T4, ETV2 (Homo sapiens, UniProt O00321 1-342); conditions: protein: recombinant; tags: N-terminal GST; dsDNA, one strand shown
# T4 sequence: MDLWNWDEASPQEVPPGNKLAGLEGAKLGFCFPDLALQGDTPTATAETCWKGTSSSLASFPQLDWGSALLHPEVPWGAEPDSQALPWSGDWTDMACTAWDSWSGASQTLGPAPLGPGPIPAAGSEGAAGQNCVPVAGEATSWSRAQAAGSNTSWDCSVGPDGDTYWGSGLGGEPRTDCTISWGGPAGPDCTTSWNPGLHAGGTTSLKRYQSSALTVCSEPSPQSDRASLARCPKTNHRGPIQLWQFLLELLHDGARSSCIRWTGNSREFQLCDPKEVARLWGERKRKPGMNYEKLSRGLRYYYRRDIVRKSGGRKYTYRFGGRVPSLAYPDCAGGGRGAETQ
# Summary of the method: as §1
# ELF3 = target: T5, ELF3 (Homo sapiens, UniProt P78545 1-371); conditions: protein: recombinant; tags: N-terminal GST; dsDNA, one strand shown
# T5 sequence: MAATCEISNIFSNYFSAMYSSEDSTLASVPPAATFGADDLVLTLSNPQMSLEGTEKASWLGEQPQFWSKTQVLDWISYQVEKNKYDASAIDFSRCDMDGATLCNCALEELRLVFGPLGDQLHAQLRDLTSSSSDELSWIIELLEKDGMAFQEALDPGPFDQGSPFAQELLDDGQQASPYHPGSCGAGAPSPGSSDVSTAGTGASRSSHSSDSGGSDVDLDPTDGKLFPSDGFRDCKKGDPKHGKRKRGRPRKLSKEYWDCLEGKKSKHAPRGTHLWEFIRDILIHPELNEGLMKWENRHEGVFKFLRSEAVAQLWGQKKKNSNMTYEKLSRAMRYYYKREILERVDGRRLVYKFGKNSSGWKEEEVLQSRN
# Summary of the method: as §1
# CRX = CRX (Homo sapiens, UniProt O43186 1-299); conditions: protein: recombinant; tags: N-terminal GST; dsDNA, one strand shown
# Summary of the method: as §1
# ETV1 = ETV1 (Homo sapiens, UniProt P50549 1-477); conditions: protein: recombinant; tags: N-terminal GST; dsDNA, one strand shown
# Summary of the method: as §1
# Sequence of HSF1 (Q00613 whole entry): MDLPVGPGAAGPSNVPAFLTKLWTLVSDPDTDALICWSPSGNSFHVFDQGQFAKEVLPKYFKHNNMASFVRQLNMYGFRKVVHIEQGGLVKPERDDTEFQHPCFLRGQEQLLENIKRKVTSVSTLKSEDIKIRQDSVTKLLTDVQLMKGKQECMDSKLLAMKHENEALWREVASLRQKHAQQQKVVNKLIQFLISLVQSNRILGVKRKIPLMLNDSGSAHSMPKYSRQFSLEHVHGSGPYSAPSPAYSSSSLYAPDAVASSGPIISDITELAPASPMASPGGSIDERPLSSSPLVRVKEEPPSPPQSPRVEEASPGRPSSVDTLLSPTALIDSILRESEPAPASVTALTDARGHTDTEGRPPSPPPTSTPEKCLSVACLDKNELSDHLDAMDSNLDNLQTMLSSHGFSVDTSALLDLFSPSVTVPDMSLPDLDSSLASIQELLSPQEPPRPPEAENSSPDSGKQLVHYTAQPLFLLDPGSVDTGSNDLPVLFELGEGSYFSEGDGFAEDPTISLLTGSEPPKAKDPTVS
# Sequence of ETV5 (P41161 whole entry): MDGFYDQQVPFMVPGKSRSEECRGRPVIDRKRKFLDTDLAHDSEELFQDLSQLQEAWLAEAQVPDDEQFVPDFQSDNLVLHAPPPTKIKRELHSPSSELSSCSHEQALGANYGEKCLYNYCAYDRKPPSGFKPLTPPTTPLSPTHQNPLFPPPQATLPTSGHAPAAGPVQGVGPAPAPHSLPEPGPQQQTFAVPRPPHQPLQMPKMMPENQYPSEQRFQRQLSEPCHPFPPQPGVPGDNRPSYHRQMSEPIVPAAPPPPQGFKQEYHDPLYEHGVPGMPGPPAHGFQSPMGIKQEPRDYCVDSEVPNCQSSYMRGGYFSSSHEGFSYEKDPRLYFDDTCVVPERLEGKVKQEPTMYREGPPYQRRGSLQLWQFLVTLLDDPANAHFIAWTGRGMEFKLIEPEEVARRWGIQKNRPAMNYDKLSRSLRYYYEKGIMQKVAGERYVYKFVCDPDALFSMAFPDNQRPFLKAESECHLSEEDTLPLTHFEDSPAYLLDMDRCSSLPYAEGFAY
# Sequence of CRX (O43186 whole entry): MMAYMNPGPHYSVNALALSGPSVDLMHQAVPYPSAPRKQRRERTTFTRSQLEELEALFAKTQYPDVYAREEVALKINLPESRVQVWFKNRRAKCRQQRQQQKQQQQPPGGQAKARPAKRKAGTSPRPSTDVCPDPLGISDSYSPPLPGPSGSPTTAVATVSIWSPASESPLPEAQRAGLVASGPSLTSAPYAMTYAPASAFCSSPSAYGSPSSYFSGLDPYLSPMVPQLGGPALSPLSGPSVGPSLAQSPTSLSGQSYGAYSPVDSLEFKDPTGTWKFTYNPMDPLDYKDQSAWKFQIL
# Sequence of ELF4 (Q99607 whole entry): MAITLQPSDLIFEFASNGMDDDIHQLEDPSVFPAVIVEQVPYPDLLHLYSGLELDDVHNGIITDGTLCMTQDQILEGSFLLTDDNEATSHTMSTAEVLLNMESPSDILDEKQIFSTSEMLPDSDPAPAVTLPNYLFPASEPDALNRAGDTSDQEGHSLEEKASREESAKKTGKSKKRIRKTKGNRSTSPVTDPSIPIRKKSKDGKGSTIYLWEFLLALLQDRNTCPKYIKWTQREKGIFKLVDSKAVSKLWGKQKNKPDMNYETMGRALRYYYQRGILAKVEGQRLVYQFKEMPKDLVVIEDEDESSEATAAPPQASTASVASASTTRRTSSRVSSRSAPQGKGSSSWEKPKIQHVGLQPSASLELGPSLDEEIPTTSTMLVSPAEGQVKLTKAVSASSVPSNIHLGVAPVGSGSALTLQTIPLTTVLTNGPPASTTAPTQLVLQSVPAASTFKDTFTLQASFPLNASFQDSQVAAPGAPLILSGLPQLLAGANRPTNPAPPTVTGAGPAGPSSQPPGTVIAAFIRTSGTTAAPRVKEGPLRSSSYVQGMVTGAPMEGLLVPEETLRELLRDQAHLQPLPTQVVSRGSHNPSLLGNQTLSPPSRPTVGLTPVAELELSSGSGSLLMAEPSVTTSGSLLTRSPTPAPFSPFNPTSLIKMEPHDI
# Sequence of ETV1 (P50549 whole entry): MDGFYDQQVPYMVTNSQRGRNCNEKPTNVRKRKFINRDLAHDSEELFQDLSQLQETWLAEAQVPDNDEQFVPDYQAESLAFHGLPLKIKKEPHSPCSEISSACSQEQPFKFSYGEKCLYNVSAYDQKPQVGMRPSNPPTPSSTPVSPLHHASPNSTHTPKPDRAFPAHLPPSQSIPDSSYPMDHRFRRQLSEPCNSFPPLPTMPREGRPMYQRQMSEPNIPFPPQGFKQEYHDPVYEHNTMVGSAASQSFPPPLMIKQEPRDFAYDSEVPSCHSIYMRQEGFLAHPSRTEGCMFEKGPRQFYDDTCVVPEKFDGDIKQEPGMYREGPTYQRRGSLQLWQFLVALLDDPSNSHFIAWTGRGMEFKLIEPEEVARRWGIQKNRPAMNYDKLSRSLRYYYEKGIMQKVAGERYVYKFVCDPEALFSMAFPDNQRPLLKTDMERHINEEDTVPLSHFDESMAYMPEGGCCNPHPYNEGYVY
sequence,measurement,setting,value
AATGAT,binding signal,FEV,"1.18 fold enrichment (6-mer frequency, TF over GST control)"
same,binding signal,ETV5,"1.14 fold enrichment (6-mer frequency, TF over GST control)"
same,binding signal,HSF1,"1.25 fold enrichment (6-mer frequency, TF over GST control)"
same,binding signal,SPIC,"1.1 fold enrichment (6-mer frequency, TF over GST control)"
same,binding signal,ELF4,"1.17 fold enrichment (6-mer frequency, TF over GST control)"
same,binding signal,ELK4,"1.25 fold enrichment (6-mer frequency, TF over GST control)"
same,binding signal,ETV2,"1.21 fold enrichment (6-mer frequency, TF over GST control)"
same,binding signal,ELF3,"1.17 fold enrichment (6-mer frequency, TF over GST control)"
same,binding signal,CRX,"1.37 fold enrichment (6-mer frequency, TF over GST control)"
same,binding signal,ETV1,"1.07 fold enrichment (6-mer frequency, TF over GST control)"
